# PubChem BioAssay AID651658 (Broad Institute, 2012)
# Where “and” joins values, the source holds several entries; their conditions need not be identical. Identical values can stand only once. The whole screen tested about 340,000 compounds, of which about 5,100 (1.5%) were called active.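 Rule for the calls: active = mean Tm shift, scaled 0 neutral to 100 positive control, at about 1.3% or above, every replicate too (limit read from the data); inconclusive = no clear call, values can overlap the other calls; inactive = the rest.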 Many of the other results were omitted from the sample, so actives are more common in it than they were.
# Biological target: Fibroblast growth factor 22 (Homo sapiens) (UniProt Q9HCT0)
# Assay: FGF22 ligand-induced thermal stabilization – biophysical, thermal shift, single point, FGF22 synaptogenesis inhibitor project, primary screen (AID 651658)
# Conditions: recombinant FGF22 thermal shift, SYPRO orange fluorescence; at 9.99 µM; active compounds read high; percent of sucrose octasulfate shift, DMSO zero
# Chain of Fibroblast growth factor 22 (Homo sapiens) (Q9HCT0 whole entry, looked up): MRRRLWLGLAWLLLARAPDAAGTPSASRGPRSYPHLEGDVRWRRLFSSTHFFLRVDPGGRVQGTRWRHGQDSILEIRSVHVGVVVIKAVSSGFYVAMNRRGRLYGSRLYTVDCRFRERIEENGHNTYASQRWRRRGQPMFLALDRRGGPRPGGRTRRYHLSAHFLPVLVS
row,Structure (SMILES),"activity (Tm shift, normalised)"
1,COc1ccc(CCNC(=O)c2c(C)nn(-c3ccccc3)c2Cl)cc1,0.155% (inactive)
2,O=C(COC(=O)c1ccc2c(c1)OCCO2)NCc1ccccc1Cl,-0.43% (inactive)
3,Cc1nnc(SC(C(=O)Nc2cc(Cl)cc(Cl)c2)c2ccccc2)[nH]c1=O (stereo not given),1.39% (active)
4,Cc1cccc(OCC(O)CN2CCN(CCN3C(=O)c4cccc5cccc(c45)C3=O)CC2)c1C (stereo not given),0.358% (inactive)
5,CO[C@H]1CN(C)C(=O)c2cc(NC(=O)C3CCC3)ccc2OC[C@H](C)N(C)C[C@H]1C,-0.155% (inactive)
6,O=C(CSc1ccc(-c2ccccc2)nn1)NCC1CCCO1 (stereo not given),-0.177% (inactive)
7,COc1ccc2c3c(n(C)c2c1)[C@@H](CO)N(C(=O)Nc1ccccc1F)CC31CCN(C(=O)c2ccccc2F)CC1,-0.032% (inactive)
8,CS(=O)(=O)N1CC(=O)N2[C@@H](CO)[C@@H](c3ccc(C#CCC4CCCC4)cc3)[C@@H]2C1,-0.002% (inactive)
9,CCN1CCN(C(=O)CCN2C(=O)c3ccccc3C2=O)CC1,44.1% (active)
10,O=C1c2ccccc2C(=O)N1CCCCCCN1C(=O)c2ccccc2C1=O,-0.045% (inactive)
11,CC(C)N1C(=O)[C@@]2(Cc3ccccc31)c1ccccc1C(=O)N(C1CCCCC1)[C@H]2c1ccc(CO)cc1,-0.066% (inactive)
12,C=CCN1C2CCCC1CC(NC(=S)Nc1cccc(OC)c1)C2 (stereo not given),43.2% (active)
13,CCS(=O)(=O)N1Cc2cc(C(=O)N(C)C)nc(-c3cccc(-c4ccc(C#N)cc4)c3)c2[C@H]1CCO,-0.41% (inactive)
14,COc1ccc(COCC(O)CN2CCC(C(N)=O)CC2)cc1 (stereo not given),-0.009% (inactive)
15,C[C@H]1CN([C@@H](C)CO)C(=O)Cc2cc(NS(=O)(=O)c3cn(C)cn3)ccc2O[C@@H]1CN(C)C(=O)Nc1ccc2c(c1)OCO2,-0.296% (inactive)
16,C[C@@H]1CN([C@H](C)CO)C(=O)c2cc(NS(=O)(=O)c3ccccc3)ccc2O[C@@H](C)CCCCO[C@H]1CN(C)S(=O)(=O)c1ccc(Cl)cc1,-0.893% (inactive)
17,O=C(Oc1ccc(C(=S)N2CCOCC2)cc1)c1ccc(F)cc1,-0.154% (inactive)
18,CC(C)NC(=O)N1[C@@H]2c3ccc(-c4ccc(F)cc4)c(=O)n3C[C@@H]2[C@@H](CO)[C@@H]1C(=O)N1CCOCC1,-0.32% (inactive)
19,CN(CCc1ccccc1)C(=O)c1cccc(NC(=O)Cc2ccc([N+](=O)[O-])cc2)c1,-0.076% (inactive)
20,CNC(=O)C[C@H]1CC[C@H]2[C@H](COc3ccc(NC(=O)c4cccc(F)c4)cc3C(=O)N2C)O1,-0.14% (inactive) and 0.048% (inactive)
21,CCC(=O)N1CC2(C1)[C@H](c1ccc(-c3ccc(C)cc3)cc1)[C@H](CO)N2S(C)(=O)=O,-0.095% (inactive)
22,Cc1ccc(S(=O)(=O)Nc2nc(C)cc(N/N=C/c3ccc(O)cc3)n2)cc1,43.2% (active)
23,C[C@H](CO)N1C[C@H](C)[C@@H](CN(C)C(=O)C2CCOCC2)Oc2cc(-c3ccc(C(=O)N(C)C)cc3)ccc2S1(=O)=O,-0.068% (inactive)

row,Structure (SMILES),"activity (Tm shift, normalised)"
1,CCN(CC)C(=O)N(CC)Cc1ccccc1,43.4% (active)
2,COc1ccc(/C(C)=N/NC(=O)c2ccc3nc[nH]c3c2)cc1,0.005% (inactive)
3,COc1cccc(S(=O)(=O)N(C)C[C@@H]2Oc3cc(C4=CCCCC4)ccc3S(=O)(=O)N([C@H](C)CO)C[C@H]2C)c1,0.057% (inactive)
4,Cc1ccc(OCCCC(=O)Nc2ccc(S(=O)(=O)Nc3cc(C)nc(C)n3)cc2)cc1,-0.115% (inactive)
5,Cc1ccc(S(=O)(=O)Nc2nc3ccccc3s2)cc1[N+](=O)[O-],2.09% (active)
6,CC(=O)Nc1ccc(S(=O)(=O)N(CCc2ccccc2)CC(=O)N/N=C/c2ccc(C(=O)O)cc2)cc1,1.76% (active)
7,Cc1ccc(S(=O)(=O)N(C)C)cc1NC(=O)c1n[nH]c(=O)c2ccccc12,-0.104% (inactive)
8,C[C@H]1CN([C@@H](C)CO)C(=O)CCCn2nncc2CO[C@@H]1CN(C)S(=O)(=O)c1ccccc1C#N,-0.468% (inactive)
9,COc1ccc(S(=O)(=O)Nc2ccc3c(c2)C(=O)N([C@@H](C)CO)C[C@H](C)[C@H](CN(C)Cc2ccc(C(=O)O)cc2)OCCCC[C@@H](C)O3)cc1,2.26% (active)
10,CC(=O)N1c2ccc(S(=O)(=O)N3CCCC(C(=O)NCc4ccc(Cl)cc4)C3)cc2CC1C (stereo not given),0.095% (inactive)
11,CC(C)NC(=O)Nc1ccc2c(c1)C(=O)N([C@H](C)CO)C[C@@H](C)[C@@H](CN(C)S(=O)(=O)c1ccc(Cl)cc1)OCCCC[C@H](C)O2,-0.402% (inactive)
12,C[C@@H]1CN([C@H](C)CO)C(=O)c2cc(NC(=O)Cn3cnnn3)ccc2O[C@@H]1CN(C)C(=O)Nc1ccc2c(c1)OCO2,0.191% (inactive)
13,C[C@@H]1CN([C@H](C)CO)C(=O)c2cc(NS(=O)(=O)c3cccs3)ccc2O[C@@H](C)CCCCO[C@@H]1CN(C)C(=O)c1ccncc1,-0.018% (inactive)
14,CC(=O)NC[C@H]1[C@H](c2ccccc2)[C@@H](CO)N1C(=O)Cc1cccnc1,-0.409% (inactive)
15,COCC(=O)Nc1ccc2c(c1)C(=O)N(C)[C@@H]1CC[C@H](CC(=O)NCC3CC3)O[C@H]1CO2,0.038% (inactive)
16,CC(C)c1ccc(C2C(C#N)=C(N)Oc3c2oc(CO)cc3=O)cc1 (stereo not given),-0.049% (inactive)
17,Cc1cccc(S(=O)(=O)N2C[C@@H](O)COC[C@H]3O[C@H](CC(=O)N4CCN(C)CC4)CC[C@@H]32)c1,-0.222% (inactive)
18,COc1ccc(S(=O)(=O)N(C)C[C@@H]2OCCCC[C@H](C)Oc3ccc(NC(=O)NC(C)C)cc3C(=O)N([C@@H](C)CO)C[C@@H]2C)cc1,-0.199% (inactive)
19,COc1ccc(/C=N/NC(=O)c2ccccc2)cc1OS(=O)(=O)c1ccccc1,43% (active)
20,O=C(CN1CCCCCC1)NCCN1C(=O)S/C(=C\c2ccccc2Cl)C1=O,0.458% (inactive)
21,COc1ccc(-c2cc(=O)oc3cc(OCC(=O)N[C@@H](Cc4c[nH]c5ccccc45)C(=O)O)ccc23)cc1,2.9% (active)
22,N#Cc1c(NC(=O)C2CCCO2)sc2c1CCCCC2 (stereo not given),0.476% (inactive)
